Data on 7 compounds can be found in paper PMC11062922 (Nature Chemical Biology, 2023).

What all share (design): species or system human, MV4-11 + K-562 + COLO205 + SK-N-BE2 + OVCAR-8
The subject of one assay is ADRBK1. Particulars: read-out: apparent Kd, n = 1.
For the next assay, the system named is FLT3. Particulars: read-out: apparent Kd, compound concentrations: 100 nM and 1000 nM (sheet 'Samples'), n = 1.
A further assay deals with NNT. Particulars: read-out: apparent Kd, compound concentrations: 100 nM and 1000 nM (sheet 'Samples'), n = 1.
The test system of a further assay is PDGFRB. Particulars: read-out: apparent Kd, compound concentrations: 100 nM and 1000 nM (sheet 'Samples'), n = 1.
Another assay deals with AKT2. Particulars: read-out: apparent Kd, compound concentrations: 100 nM and 1000 nM (sheet 'Samples'), n = 1.
In another assay the test system is AKT3. Particulars: read-out: apparent Kd, compound concentrations: 100 nM and 1000 nM (sheet 'Samples'), n = 1.
The subject of another assay is MAP2K2. Particulars: read-out: apparent Kd, compound concentrations: 100 nM and 1000 nM (sheet 'Samples'), n = 1.
In the next assay the test system is MYLK3. Particulars: read-out: apparent Kd; compound concentrations: 100 nM and 1000 nM (sheet 'Samples'), CATDS: 0.56668098220649099; n = 1.
For the next assay, the system named is NQO1. Particulars: read-out: apparent Kd, compound concentrations: 100 nM and 1000 nM (sheet 'Samples'), n = 1.
In a further assay the test system is RIOK2. Particulars: read-out: apparent Kd; compound concentrations: 100 nM and 1000 nM (sheet 'Samples'), CATDS: 0.13311346938063801; n = 1.
Another assay relates to MAPK14. Particulars: read-out: apparent Kd; compound concentrations:100 nM and 1000 nM (sheet 'Samples'); n = 1.
The next assay has as its system PIK3C2A. Particulars: read-out: apparent Kd; compound concentrations:100 nM and 1000 nM (sheet 'Samples'); n = 1.
The subject of the next assay is PRKCI. Particulars: read-out: apparent Kd; compound concentrations:100 nM and 1000 nM (sheet 'Samples'); n = 1.
Another assay concerns PYGL. Particulars: read-out: apparent Kd; compound concentrations:100 nM and 1000 nM (sheet 'Samples'); n = 1.
Another assay deals with RPS6KA3. Particulars: read-out: apparent Kd; compound concentrations:100 nM and 1000 nM (sheet 'Samples'); n = 1.
A further assay concerns STK16. Particulars: read-out: apparent Kd; compound concentrations:100 nM and 1000 nM (sheet 'Samples'); n = 1.
The subject of a further assay is AGPS. Particulars: read-out: apparent Kd; compound concentrations: 100 nM and 1000 nM (sheet 'Samples'), CATDS: 0.49272906791281001; n = 1.
The subject of another assay is FRK. Particulars: read-out: apparent Kd; compound concentrations: 100 nM and 1000 nM (sheet 'Samples'), CATDS: 9.2307505689948E-2; n = 1.
For a further assay, the system named is MAP2K5. Particulars: read-out: apparent Kd; compound concentrations: 100 nM and 1000 nM (sheet 'Samples'), CATDS: 0.380124521697633; n = 1.
Another assay relates to PRKCZ. Particulars: read-out: apparent Kd; compound concentrations: 100 nM and 1000 nM (sheet 'Samples'), CATDS: 7.7148514104913996E-2; n = 1.
In another assay the test system is PTK6. Particulars: read-out: apparent Kd; compound concentrations: 100 nM and 1000 nM (sheet 'Samples'), CATDS: 7.5013295148623801E-2; n = 1.
A further assay has as its system RIPK2. Particulars: read-out: apparent Kd; compound concentrations: 100 nM and 1000 nM (sheet 'Samples'), CATDS: 9.6327273582125797E-2; n = 1.
For the next assay, the system named is RIPK3. Particulars: read-out: apparent Kd, compound concentrations: 100 nM and 1000 nM (sheet 'Samples'), n = 1.
In the next assay the test system is ZAK. Particulars: read-out: apparent Kd; compound concentrations: 100 nM and 1000 nM (sheet 'Samples'), CATDS: 7.8640349215909094E-2; n = 1.
The subject of a further assay is AGK. Particulars: read-out: apparent Kd; compound concentrations: 100 nM and 1000 nM (sheet 'Samples'), CATDS: 0.56358245780801897; n = 1.
The next assay relates to CDK17. Particulars: read-out: apparent Kd; compound concentrations: 100 nM and 1000 nM (sheet 'Samples'), CATDS: 8.1529480800730997E-2; n = 1.
Another assay concerns CDK9. Particulars: read-out: apparent Kd; compound concentrations: 100 nM and 1000 nM (sheet 'Samples'), CATDS: 7.5399196753672404E-2; n = 1.
A further assay concerns CSNK1A1. Particulars: read-out: apparent Kd; compound concentrations: 100 nM and 1000 nM (sheet 'Samples'), CATDS: 8.2829529423840004E-2; n = 1.
The next assay deals with HCK. Particulars: read-out: apparent Kd; compound concentrations: 100 nM and 1000 nM (sheet 'Samples'), CATDS: 0.17397087448623899; n = 1.
A further assay deals with ILK. Particulars: read-out: apparent Kd; compound concentrations: 100 nM and 1000 nM (sheet 'Samples'), CATDS: 8.7046948596417206E-2; n = 1.
A further assay deals with MAP2K1. Particulars: read-out: apparent Kd; compound concentrations: 100 nM and 1000 nM (sheet 'Samples'), CATDS: 8.98649962952279E-2; n = 1.
A further assay has as its system TP53RK. Particulars: read-out: apparent Kd; compound concentrations: 100 nM and 1000 nM (sheet 'Samples'), CATDS: 8.4353152889517405E-2; n = 1.

Molecules are shown by their SMILES. Where two headings read alike, the source gives them in different places.

For the compound `Cc1cccc(Nc2ncc(-c3ccccc3)o2)c1` [GW632046X], the potency estimated from few doses in the assay on ADRBK1 (compound concentrations: 100 nM and 1000 nM (sheet 'Samples'), CATDS: 0.18601551584516901) is 1420 nM; in the assay with FLT3 (CATDS: 0.87351473919373701), 26.1 nM; in the assay with NNT (CATDS: 0.20642475044215899) it was 1000 nM; with PDGFRB (CATDS: 0.21575328371949701), 873 nM.

For the compound `COc1cc2ncn(-c3cc(OCCc4ccccc4)c(C(N)=O)s3)c2cc1OC` [GSK204925A], the potency estimated from few doses in the assay on AKT2 (CATDS: 0.131386999232284) is 2300 nM; in the assay with AKT3 (CATDS: 0.150950387905983) it was 1570 nM; with MAP2K2 (CATDS: 0.14753696988114701), 1660 nM; in the assay with MYLK3, 137 nM; with NQO1 (CATDS: 0.17515611913919399), 1100 nM; in the assay on RIOK2 it was 2210 nM.

Take `CCCC(=O)Nc1n[nH]c2ncccc12` [SB-601436]: the potency estimated from few doses is 2140 nM in the assay on ADRBK1 (compound concentrations:100 nM and 1000 nM (sheet 'Samples')); 1310 nM with MAPK14; 2470 nM in the assay on PIK3C2A; 2080 nM in the assay on PRKCI; 2170 nM with PYGL; 1890 nM with RPS6KA3. Further, in the assay on STK16, the potency estimated from few doses was 1480 nM.

For the compound `Cc1cc(O)cc(C)c1/C=C/c1cncc(C(=O)N(C)C)c1` [GW427984X], the potency estimated from few doses was 1860 nM in the assay on AGPS and 1750 nM in the assay with NNT (CATDS: 0.50748873234437097).

Take `CNC(=O)c1ccc2c(c1)ncn2-c1ccc(CC(=O)OC(C)(C)C)cc1` [GSK840]: the potency estimated from few doses was 2020 nM with ADRBK1 (compound concentrations: 100 nM and 1000 nM (sheet 'Samples'), CATDS: 7.1088636568514996E-2); 469 nM in the assay with FLT3 (CATDS: 0.11498835622255001); 857 nM with FRK; 12.1 nM with MAP2K5; 1420 nM in the assay on PDGFRB (CATDS: 7.8407173450410803E-2); 1500 nM in the assay with PRKCZ. The potency estimated from few doses is 1650 nM with PTK6, 759 nM in the assay with RIPK2, 4.67 nM in the assay on RIPK3 (CATDS: 0.614198823590974) and 1400 nM in the assay on ZAK.

On to `Cc1ccc(S(=O)(=O)Nc2ccc(Nc3nccc(Nc4cccc5[nH]ncc45)n3)cc2)cc1` [GSK581271A], for which the values for the potency estimated from few doses in the assay on AGK and with MAP2K2 (CATDS: 0.44930961839154798) were 1530 nM and 2420 nM, respectively.

As to `Cl.N#CCc1ccc(Nc2nccc(Nc3ccc(Oc4ccccc4)cc3)n2)cc1` [GW639905A], the potency estimated from few doses with AKT2 (CATDS: 8.2827110731653497E-2) is 1920 nM; in the assay with AKT3 (CATDS: 0.118826721397903), 954 nM; in the assay on CDK17, 1990 nM; in the assay with CDK9, 2420 nM; with CSNK1A1 it was 1920 nM; in the assay on HCK, 532 nM. Moreover, the potency estimated from few doses with ILK was 1720 nM; in the assay on MAP2K1 it was 1610 nM; with NQO1 (CATDS: 9.3069785012321701E-2), 1500 nM; with RIPK3 (CATDS: 8.3707794531398802E-2) it was 1880 nM; in the assay with TP53RK, 1850 nM.
